Source: PubChem
ABHD5 PLIN5 PPI – ABHD5-PLIN5 interaction inhibitors, primary screen, cell lysate, split luciferase complementation, luminescence; Perilipin-5 (Homo sapiens) + 1-acylglycerol-3-phosphate O-acyltransferase ABHD5 (Homo …; Split G. princeps luciferase complementation, 4 h; inhibition, % at 4 µM; 0.78% of 360,000 active; AID 602281, 2012;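 active = inhibition above the mean inhibition across every tested compound plus 3 SD, cut at about 22% in these data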
Target sequence (Q00G26 whole entry, looked up): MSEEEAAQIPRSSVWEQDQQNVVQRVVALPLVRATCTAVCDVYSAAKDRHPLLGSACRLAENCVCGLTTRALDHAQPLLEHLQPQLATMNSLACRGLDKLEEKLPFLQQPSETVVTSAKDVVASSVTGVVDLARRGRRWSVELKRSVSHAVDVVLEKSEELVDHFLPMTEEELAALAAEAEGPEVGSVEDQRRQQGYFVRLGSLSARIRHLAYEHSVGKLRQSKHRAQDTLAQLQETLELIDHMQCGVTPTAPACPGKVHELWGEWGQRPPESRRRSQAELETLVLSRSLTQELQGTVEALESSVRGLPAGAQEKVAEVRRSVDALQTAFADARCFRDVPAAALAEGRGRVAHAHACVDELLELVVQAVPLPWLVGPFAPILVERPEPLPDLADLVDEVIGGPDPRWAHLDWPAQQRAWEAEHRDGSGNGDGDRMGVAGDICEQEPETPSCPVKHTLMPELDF
Target sequence (Q8WTS1 whole entry, looked up): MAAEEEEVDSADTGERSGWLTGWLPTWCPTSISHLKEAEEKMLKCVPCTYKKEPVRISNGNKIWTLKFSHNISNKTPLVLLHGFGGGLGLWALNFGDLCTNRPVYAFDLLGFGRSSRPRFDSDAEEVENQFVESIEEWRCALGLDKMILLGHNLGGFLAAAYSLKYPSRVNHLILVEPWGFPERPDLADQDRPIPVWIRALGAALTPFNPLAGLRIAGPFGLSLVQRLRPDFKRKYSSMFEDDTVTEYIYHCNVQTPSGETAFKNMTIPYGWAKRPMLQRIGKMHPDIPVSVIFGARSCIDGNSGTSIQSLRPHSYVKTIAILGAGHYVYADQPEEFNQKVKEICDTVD
Peg3 prom inh-1 – Peg3 promoter-driven luciferase inhibitors, primary screen, cell-based, HeLa, luciferase luminescence; inhibition, % at 20 µM; AID 588405, 2011; HeLa PEG-Prom luciferase reporter, overnight; 1.7% of 360,000 active;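 active = inhibition of at least 50% at 20 µM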
PAX8 reporter – inhibitors of PAX8-driven TPO luciferase reporter, primary screen, RMG-I cells, single concentration | SteadyGlo, 24 h | inhibition, % at 12.6 µM | 1.2% of 360,000 active;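 active = mean replicate inhibition at least 60% with every replicate also reaching 60%; inconclusive = only one of the two criteria is met; inactive = mean below 60% and not all replicates reaching 60%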;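 note: luciferase light reporting Pax8 driven TPO promoter activity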
MITF TRPM1 inh – inhibitors of MITF-dependent TRPM1 promoter reporter, primary screen, cell-based, SK-MEL-5, single point, luciferase; SK-MEL-5 TRPM1 promoter luciferase, 24 h; inhibition, % at 12.5 µM; 0.83% of 330,000 active; AID 488899, 2010;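 active = mean inhibition across replicates of 60% or more, whatever share of single replicates reaches that level; inconclusive = some that reach 60%, reason not given; inactive = mean inhibition across replicates below 60%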
Shn3 3UTR inh – reduction of Shn3 3'UTR firefly luciferase signal, primary screen, Schnurri-3 inhibitor project, cell-based, Clone20 osteoblasts, set 2 | Clone20 osteoblast Shn3 3'UTR firefly luciferase, 24 h | inhibition, % at 12.5 µM | 0.52% of 360,000 active;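 active = mean inhibition of at least 75% with every replicate also reaching 75%; inconclusive = mean inhibition at least 75% but some replicate below; inactive = mean inhibition below 75%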
EWS-Fli block – EWS/Fli-driven NR0B1 reporter inhibitors, primary screen, A673 cells, NR0B1 luciferase, luminescence, MLPCN library; inhibition, % at 12.6 µM; viability-normalised; 0.67% of 350,000 active;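 active = mean inhibition of at least 50% after viability correction, with every replicate also passing that limit; inconclusive = mean reaches 50% but only one of two replicates passes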;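 note: firefly luciferase signal divided by Alamar Blue viability fluorescence both relative to DMSO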
Peg3 prom inh-2 – Peg3 promoter reporter inhibitors, retest, confirmation, cell-based, HeLa, luciferase reporter, single concentration. HeLa PEG-Prom luciferase reporter, luminescence, overnight. inhibition, % at 20 µM. shares compounds with Peg3 prom inh-1. 84% of 1,300 active;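 active = at 20 µM dose, 40% or more inhibition averaged across four replicates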
Large screens that a line does not name were inactive (follow-up assays come after a bar, where shown). Sampled rows, rich in hits. Any-hit rate of the full collection: about 3%.

COCCNC(=O)c1cc2c(=O)n3cccc(C)c3nc2n1C	none
COc1ccc(-c2cc(C(=O)N(C)Cc3ccccc3F)c3ccccc3n2)cc1OC	Peg3 prom inh-1 61 (no result: EWS-Fli block) | Peg3 prom inh-2 60
COCCCNC(=O)c1ccc(Cn2c(=O)c3ccccc3n(Cc3ccccc3C#N)c2=O)cc1	Peg3 prom inh-1 54 (no result: EWS-Fli block) | Peg3 prom inh-2 57
O=C(O)CSc1ncnc2scc(-c3ccccc3)c12	none
COc1cccc(N(C(=O)c2snc(C(N)=O)c2N)C(C(=O)NCC2CCCO2)c2cccs2)c1 (stereo not given)	none
CO[C@@H]1CN(C)C(=O)c2ccc(NC(C)=O)cc2OC[C@H](C)N(C(=O)Cc2ccccn2)C[C@H]1C	none (no result: ABHD5 PLIN5 PPI, Peg3 prom inh-1, PAX8 reporter, MITF TRPM1 inh, Shn3 3UTR inh)
Nc1c(C(=O)Nc2nc3ccccc3s2)sc2nc(-c3cccs3)ccc12	Peg3 prom inh-1 95, MITF TRPM1 inh inconclusive (no result: PAX8 reporter, EWS-Fli block) | Peg3 prom inh-2 64
C[C@@H]1CN([C@H](C)CO)C(=O)c2cc(NS(C)(=O)=O)ccc2O[C@H]1CN(C)S(=O)(=O)c1ccccc1	none (no result: ABHD5 PLIN5 PPI, Peg3 prom inh-1, PAX8 reporter, MITF TRPM1 inh, Shn3 3UTR inh)
Cc1cccc(CN2C(=O)[C@H]3Cc4c([nH]c5ccccc45)C(C)(C)N3C2=O)c1	Peg3 prom inh-1 60 | Peg3 prom inh-2 49
O=C(OCC(=O)N1CCc2ccccc21)c1c2c(nc3ccccc13)CCCC2	none
COC(=O)c1cc(=O)n(Cc2ccc(OC)cc2)c(=NCc2ccc(OC)cc2)s1	none
COc1cc(-c2cc(C(=O)N(C)Cc3ccccc3)c3ccccc3n2)cc(OC)c1OC	Peg3 prom inh-1 56 | Peg3 prom inh-2 52
CN(C)CCNc1ccc2ncn3c4ccc(O)cc4c(=O)c1c23	Peg3 prom inh-1 101, PAX8 reporter 64, MITF TRPM1 inh 83 | Peg3 prom inh-2 71
CC(C)N(C(=O)[C@H]1CC(CC(=O)NCc2cccc(C(F)(F)F)c2)C(=O)N2CCc3c([nH]c4ccccc34)[C@]12C)C(C)C (stereo not given in full)	Peg3 prom inh-1 68 | Peg3 prom inh-2 inactive
CC(=O)c1c(C)[nH]c(C(=O)Nc2nc(-c3ccc(Cl)cc3)cs2)c1C	none (no result: EWS-Fli block)
COC(=O)C1=C(C)N(Cc2ccccc2)C(=NCCc2c[nH]c3ccccc23)N[C@H]1c1cccc(C(F)(F)F)c1	Peg3 prom inh-1 99 (no result: PAX8 reporter, EWS-Fli block) | Peg3 prom inh-2 98
COc1ccc2sc(N(CCCN(C)C)C(=O)c3ccc(S(=O)(=O)N4CCc5ccccc5C4)cc3)nc2c1	Peg3 prom inh-1 101, MITF TRPM1 inh 85 (no result: PAX8 reporter) | Peg3 prom inh-2 98
COc1ccc(C(O)(CCC(C)C)C(CN2CCOCC2)c2ccccc2)cc1 (stereo not given)	Peg3 prom inh-1 59 | Peg3 prom inh-2 47
CC(=O)Nc1ccc(N2C(=O)c3cccc4c(O)ccc(c34)C2=O)cc1	none
CN(C)c1ccc(/C=C/c2ccc3c4ccccc4ccc3[n+]2-c2ccccc2)cc1	ABHD5 PLIN5 PPI 37, Peg3 prom inh-1 106, PAX8 reporter 103, MITF TRPM1 inh 104, Shn3 3UTR inh 93, EWS-Fli block 62 | Peg3 prom inh-2 100
CCOc1ccc(-n2c(SCC(=O)N3CCc4ccccc43)nnc2-c2c[nH]c3ccccc23)cc1	none (no result: MITF TRPM1 inh)
O=C(Nc1ccc(CN2CCCCC2)cc1)Nc1ccc(Br)cc1Cl	Peg3 prom inh-1 67 | Peg3 prom inh-2 96
O=C(O)CSc1ncnc2scc(-c3ccc(Br)cc3)c12	none
CC(C)C#Cc1cnc2c(c1)C(=O)N([C@@H](C)CO)C[C@H](C)[C@H](CN(C)S(=O)(=O)c1cn(C)cn1)O2	none (no result: ABHD5 PLIN5 PPI, Peg3 prom inh-1, PAX8 reporter, MITF TRPM1 inh, Shn3 3UTR inh)
COc1ccc(-c2noc(CCC(=O)O)n2)cc1	none (no result: EWS-Fli block)
c1ccc2c(c1)oc1c(NCCN3CCOCC3)ncnc12	none (no result: PAX8 reporter, EWS-Fli block)
O=C(C1CCCC1)N1CCN(S(=O)(=O)c2ccc(Cl)cc2)CC1	none
C[C@H]1CN([C@@H](C)CO)C(=O)c2cc(C#CCC3CCCC3)cnc2O[C@H]1CN(C)C(=O)c1cnccn1	none (no result: ABHD5 PLIN5 PPI, Peg3 prom inh-1, PAX8 reporter, MITF TRPM1 inh, Shn3 3UTR inh)
Cc1cc(/C=c2/sc3nc4ccccc4n3c2=O)c(C)n1-c1ccccn1	Peg3 prom inh-1 75, MITF TRPM1 inh 86, Shn3 3UTR inh 91 (no result: PAX8 reporter, EWS-Fli block) | Peg3 prom inh-2 88
COc1cccc(CN(C)C(=O)c2cc(-c3cccs3)nc3ccccc23)c1	Peg3 prom inh-1 61 (no result: EWS-Fli block) | Peg3 prom inh-2 67
COc1ccccc1CN1C[C@H](C)[C@H](OC)CN(C)C(=O)c2ccc(NC(C)=O)cc2OC[C@H]1C	none (no result: ABHD5 PLIN5 PPI, Peg3 prom inh-1, MITF TRPM1 inh, Shn3 3UTR inh)
CC(C)NC(=O)N(C)C[C@@H]1Oc2cc(C#CC(C)(C)O)ccc2S(=O)(=O)N([C@@H](C)CO)C[C@@H]1C	none (no result: ABHD5 PLIN5 PPI, Peg3 prom inh-1, PAX8 reporter, MITF TRPM1 inh, Shn3 3UTR inh)
COc1ccc(N=CC2=C(O)c3ccccc3C2=O)cc1	Peg3 prom inh-1 75 (no result: EWS-Fli block) | Peg3 prom inh-2 inactive
Cc1cc(C)cc(NC(=O)Nc2ccc3c(c2)C(=O)N(C)[C@@H]2CC[C@@H](CC(=O)O)O[C@@H]2CO3)c1	none (no result: ABHD5 PLIN5 PPI, Peg3 prom inh-1, MITF TRPM1 inh, Shn3 3UTR inh)
C/C(=N\OC(=O)c1ccc(Br)cc1)c1ccccn1	none
C/C(=N\NC(=O)c1c(C)nc2ccccn12)c1ccc(O)cc1O	Peg3 prom inh-1 52 | Peg3 prom inh-2 60
COc1ccccc1CN(C)C(=O)c1cc(-c2cc(OC)c(OC)c(OC)c2)nc2ccccc12	Peg3 prom inh-1 53 | Peg3 prom inh-2 56
Cc1ccc(/C=C2\SC(=S)N(CCCC(=O)NC3CCCC3)C2=O)cc1	Peg3 prom inh-1 54, MITF TRPM1 inh 76 (no result: EWS-Fli block) | Peg3 prom inh-2 49
COc1ccc(-c2cc(C(=O)N(C)CC(=O)Nc3ccccc3Br)c3ccccc3n2)cc1OC	Peg3 prom inh-1 54 | Peg3 prom inh-2 inactive
Cc1cccc2c(SCC(N)=O)nc(-c3ccccc3)nc12	Peg3 prom inh-1 51 | Peg3 prom inh-2 inactive
CCCN1CCc2c(sc(NC(=O)c3ccc(S(=O)(=O)N4CCN(C(=O)OCC)CC4)cc3)c2C(N)=O)C1	Peg3 prom inh-1 65 (no result: PAX8 reporter) | Peg3 prom inh-2 58
CCCN(CCC)S(=O)(=O)c1ccc(Cl)c([N+](=O)[O-])c1	Peg3 prom inh-1 94, EWS-Fli block 54 | Peg3 prom inh-2 inactive
O=C(c1ccc([N+](=O)[O-])s1)N1CCc2ccccc21	none
C[C@H](CO)N1C[C@H](C)[C@H](CN(C)S(=O)(=O)c2ccccc2)Oc2ccc(NC(=O)Cc3cn(C)c4ccccc34)cc2C1=O	none (no result: ABHD5 PLIN5 PPI, Peg3 prom inh-1, MITF TRPM1 inh, Shn3 3UTR inh)
